IkB sig inh = inhibitors of IkB signaling in ABC-DLBCL cells. ABC-DLBCL IkBa-CBG/CBR dual luciferase ratio, 4 h; response scale: scaled: untreated 0%, proteasome inhibitor 100%. Potency, µM (series often up to 57.1 µM). actives 0.04% (n = 110,000). AID 445; active means well fitted curve in the direction sought with a large enough effect in the signal ratio, not every such curve was filed as active; inconclusive means small, poorly fitted or top-dose-only effect, or a change in a side signal; the % refers to the signal ratio;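 further: the direction sought is a rising ratio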
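Luminescence ratio of IκBα-fused green versus native red beetle luciferase in OCI-Ly3 cells, 4 h post-doxycycline with compound; red signal alone, scaled from basal (0%) to zero light (-100%), flagged nonspecific or cytotoxic effects.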
p53ts 32C kill = kills p53ts cells at the permissive temperature | H1299-p53A138V at 32C, ATP luminescence viability, 24 h | Potency, µM (top dose mostly 46.1 µM), actives largely listed as cytotoxic | actives 0.93% (n = 130,000); further: nearly all actives have a fitted effect of over 55% in size
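H1299-p53 A138V cells (temperature-sensitive p53) exposed 24 h to up to 46 uM compound at 32C, where p53 is wild-type in conformation. Viability read as ATP luminescence and normalised to DMSO and 100 uM tamoxifen. AC50 fitted with the Hill equation.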
p53ts 39C kill = cytotoxicity in p53ts cells at nonpermissive temperature | actives 1.5% (n = 130,000) | Potency, µM (series often up to 46.1 µM), most hits filed as cytotoxic | H1299-p53A138V viability at 39C, ATP luminescence, 24 h | AID 902; further: nearly all actives have a fitted effect of over 55% in size
Peg3 imprint = genomic imprint erasure induction; mouse ES Peg3-LacZ reporter, beta-gal luminescence, 40 h; Potency, µM (titrated, usually from 60.7 µM), actives largely listed as activators; actives 0.02% (n = 110,000); AID 1948
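Readout: BetaGlo luminescence (5 min, room temp) for LacZ from the normally silent maternal Peg3 allele in female Peg3LacZ-Neo ES cells. Cells 300/well, 40 h, 37C, 5% CO2. Data normalized per plate to negative controls.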
Hits are given with their value; ! = not active in a repeat; [ ] = another dose, or the depositor's remark. The list is not random: actives were taken first. Their share in the collection is about 1.7%. Unless noted, the call rests on the fitted dose curve; in most records, active means well fitted curve in the direction sought with a large enough effect; inconclusive means small, poorly fitted or top-dose-only effect, or another doubt; inactive means no such curve, though single readings can be large; an effect the other way counts as inactive or inconclusive.

What do the screens show for `CC1=C(O)C(=O)[C@H]2O[C@@H]2C1=O`?
IkB sig inh: inconclusive; p53ts 32C kill: 15.8µM; p53ts 39C kill: inconclusive; Peg3 imprint: inactive

What do the screens show for `CN1CCN(C(=O)COc2ccc(-c3nc4ccccc4s3)cc2)CC1`?
IkB sig inh: inactive; p53ts 32C kill: 1µM; p53ts 39C kill: 0.794µM; Peg3 imprint: inactive

What do the screens show for `C=CCN1CCc2cccc3c2[C@@H]1Cc1ccc(O)c(O)c1-3`?
IkB sig inh: inactive; p53ts 32C kill: inconclusive; p53ts 39C kill: inconclusive

Results for C[C@@H]1[C@H]2C=C[C@@H]1[C@@H](c1c3ccc(=O)c(O)c-3oc3c(O)c(O)ccc13)[C@@H]2C(=O)O ?
IkB sig inh: inactive[11.4 µM]; p53ts 32C kill: inactive[9.22 µM]; p53ts 39C kill: inactive[9.22 µM]

What do the screens show for `Cc1ccc2oc(-c3ccc(Cl)cc3)c(O)c(=O)c2c1`?
IkB sig inh: 5.01µM; p53ts 32C kill: inactive; p53ts 39C kill: inconclusive; Peg3 imprint: inactive[10.9 µM]

Results for O=C(O)[C@H]1[C@H](C(=O)O)[C@H]2CC[C@@H]1O2 ?
IkB sig inh: inconclusive; p53ts 32C kill: inactive; p53ts 39C kill: inactive

Results for O=C(O)C1=CCCN(CCOC(c2ccc(C(F)(F)F)cc2)c2ccc(C(F)(F)F)cc2)C1 ?
IkB sig inh: inactive; p53ts 32C kill: inactive; p53ts 39C kill: inactive; Peg3 imprint: inactive

What do the screens show for `CCCN1CCC[C@H](c2cccc(C#N)c2)C1`?
IkB sig inh: inactive; p53ts 32C kill: inactive; p53ts 39C kill: inactive

How did CCN(CC)C(=O)N[C@H]1C[C@H]2c3cccc4[nH]cc(c34)C[C@@H]2N(C)C1 do in these assays?
IkB sig inh: inactive; p53ts 32C kill: inactive; p53ts 39C kill: inactive

How did Fc1ccc(C(OCCN2CCN(CCCc3ccccc3)CC2)c2ccc(F)cc2)cc1 do in these assays?
IkB sig inh: inconclusive; p53ts 32C kill: inconclusive; p53ts 39C kill: 31.6µM!; Peg3 imprint: inactive

How did N[C@@H]1CCc2cc(O)c(O)cc2C1 do in these assays?
IkB sig inh: inactive; p53ts 32C kill: inactive; p53ts 39C kill: inactive

How did Cc1ccc(Cl)cc1N1CCN(C(=O)C2CCN(Cc3nc(-c4ccc(Cl)cc4)oc3C)CC2)CC1 do in these assays?
IkB sig inh: inconclusive; p53ts 32C kill: inactive; p53ts 39C kill: 12.6µM; Peg3 imprint: inactive[10.9 µM]

How did O=c1ccc2cc(O[C@@H]3O[C@@H](CO)[C@@H](O)[C@@H](O)[C@H]3O)c(O)cc2o1 do in these assays?
IkB sig inh: inactive[11.4 µM]

How did COC1=C[C@H]2[C@@H]3Cc4ccc(OC)c(O)c4[C@@]2(CCN3C)CC1=O do in these assays?
IkB sig inh: inactive[11.4 µM]

What do the screens show for `COc1cccc(NC(=O)c2ccc3c(=O)n4nc(Nc5ccccc5OC)sc4nc3c2)c1`?
IkB sig inh: inconclusive; p53ts 32C kill: inactive; p53ts 39C kill: inconclusive; Peg3 imprint: inactive[10.9 µM]

How did COc1cc2[nH]c(=O)n(CCCCCC(=O)N3CCN(c4cccc(C(F)(F)F)c4)CC3)c(=O)c2cc1OC do in these assays?
IkB sig inh: inconclusive; p53ts 32C kill: inconclusive; p53ts 39C kill: 12.6µM; Peg3 imprint: inactive[10.9 µM]

What do the screens show for `Cc1ccc(Cl)cc1Nc1nn2c(=O)c3ccc(C(=O)NCc4cccs4)cc3nc2s1`?
IkB sig inh: inactive; p53ts 32C kill: 12.6µM; p53ts 39C kill: 15.8µM; Peg3 imprint: inactive[10.9 µM]

Results for COc1cc(C=C(C#N)C#N)cc(O)c1O ?
IkB sig inh: inactive; p53ts 32C kill: inactive; p53ts 39C kill: inactive; Peg3 imprint: inactive

What do the screens show for `CCn1cnc2c(Nc3cccc(Cl)c3)nc(N[C@@H]3CCCC[C@H]3N)nc21`?
IkB sig inh: inconclusive; p53ts 32C kill: 10µM; p53ts 39C kill: 12.6µM

Results for CN[C@H]1[C@H]2[C@H]3CCN2C[C@@H]1O3 ?
IkB sig inh: inactive[11.4 µM]

Results for COC(=O)C[C@]1(C(=O)OC)CN(C#N)N(c2ccc(Cl)cc2)C12c1ccccc1-c1ccccc12 ?
p53ts 32C kill: 6.31µM; p53ts 39C kill: inconclusive

How did COc1cc2c(cc1OC)-c1c(OC)c(OC)c(CO)c3c1[C@H](C2)N(C)CC3 do in these assays?
IkB sig inh: inactive[11.4 µM]

What do the screens show for `Cc1ccc(Cl)cc1NC(=O)NCc1cccn1Cc1ccc(F)cc1`?
IkB sig inh: inactive; p53ts 32C kill: inconclusive; p53ts 39C kill: 10µM; Peg3 imprint: inactive[10.9 µM]

Results for OCCN1CCN(CCCN2c3ccccc3Sc3ccc(C(F)(F)F)cc32)CC1 ?
IkB sig inh: inactive; p53ts 32C kill: inconclusive; p53ts 39C kill: 12.6µM!; Peg3 imprint: inactive

How did CC[C@@]12CCCN3CC[C@@]4(c5ccc(OC)c(O)c5N(C(C)=O)[C@H]4CC1)[C@H]32 do in these assays?
IkB sig inh: inactive[11.4 µM]

Results for CC[C@H](CO)NC(=O)[C@@H]1C=C2c3cccc4c3c(cn4C)C[C@@H]2N(C)C1 ?
IkB sig inh: inactive; p53ts 32C kill: inactive; p53ts 39C kill: inactive

How did C[C@@H](Cc1ccccc1)NCCC(c1ccccc1)c1ccccc1 do in these assays?
IkB sig inh: inactive; p53ts 32C kill: inactive; p53ts 39C kill: 12.6µM; Peg3 imprint: inactive

How did COc1ccccc1NC(=O)c1oc2ccccc2c1NC(=O)c1ccccc1C(F)(F)F do in these assays?
IkB sig inh: inactive; p53ts 32C kill: inconclusive; p53ts 39C kill: 15.8µM; Peg3 imprint: inactive[10.9 µM]

What do the screens show for `Nc1ccc(CCN2CCN(c3cccc(C(F)(F)F)c3)CC2)cc1`?
IkB sig inh: inactive; p53ts 32C kill: inactive; p53ts 39C kill: inactive; Peg3 imprint: inactive

What do the screens show for `CC(C)(C)c1ccc(C(=O)Nc2ccc3nc(SCC(=O)N4CCCC4)sc3c2)cc1`?
IkB sig inh: inconclusive; p53ts 32C kill: 12.6µM; p53ts 39C kill: 3.16µM; Peg3 imprint: inactive[10.9 µM]

What do the screens show for `O=C1C(Cl)=C(Cl)C(=O)C(Cl)=C1Cl`?
IkB sig inh: inconclusive; p53ts 32C kill: 5.01µM; p53ts 39C kill: inconclusive; Peg3 imprint: inactive

Results for COC1=C(C)C(=O)c2c(c(COC(N)=O)c3n2C[C@@H]2[C@@H]3N2C)C1=O (stereo partly specified) ?
IkB sig inh: 3.16µM; p53ts 32C kill: inconclusive; p53ts 39C kill: inconclusive; Peg3 imprint: inactive[10.9 µM]

Results for CC(CCc1ccccc1)NC(C)C(O)c1ccc(O)cc1 (stereo unspecified) ?
p53ts 32C kill: inactive; p53ts 39C kill: inactive; Peg3 imprint: inactive

Results for Nc1nc2c(ncn2[C@@H]2O[C@H](CO)[C@@H](O)[C@@H]2O)c(=[SH+])[nH]1.O=[N+]([O-])c1ccc(O)[c]([Hg])c1 ?
Peg3 imprint: inactive[10.9 µM]

How did CC(C)(C)c1cc(C=C(C#N)C#N)cc(C(C)(C)C)c1O do in these assays?
IkB sig inh: inconclusive; p53ts 32C kill: 10µM; p53ts 39C kill: inactive; Peg3 imprint: inactive

How did c1ccc(CCCN2CCN(CCOC(c3ccccc3)c3ccccc3)CC2)cc1 do in these assays?
IkB sig inh: inconclusive; p53ts 32C kill: inconclusive; p53ts 39C kill: 31.6µM; Peg3 imprint: inactive

What do the screens show for `CC(C)C[C@H]1C(=O)N2CCC[C@@H]2[C@]2(O)O[C@](NC(=O)[C@H]3C=C4c5cccc6[nH]cc(c56)C[C@H]4N(C)C3)(C(C)C)C(=O)N12`?
IkB sig inh: inactive[11.4 µM]

How did COc1ccc(NC(C)=O)cc1NC(=O)c1cccn(Cc2ccccc2)c1=O do in these assays?
IkB sig inh: inconclusive; p53ts 32C kill: inactive; p53ts 39C kill: inactive; Peg3 imprint: inactive[10.9 µM]

High-throughput results as filed in PubChem.
